Experimental findings from PubChem BioAssay AID1948 (National Center for Advancing Translational Sciences (NCATS), 2009) are described below.

Screen size: about 110,000 compounds; about 20 (0.02%) were called active. Inconclusive results (about 2%) are left out. The list comes from a sample in which actives are over-represented; it also holds similar structures and randomly drawn compounds. A number with no mark means an inactive call. Calls come from the whole dose curve; as a rule, active = well fitted activation curve with a large enough effect; inconclusive = small, poorly fitted or top-dose-only effect; inactive = no such curve, though single readings can be large or run the other way.
Potency is the fitted concentration of half-maximal effect.

A short description of this experiment: qHTS Assay for Compounds that Induce Erasure of Genomic Imprints.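 For activity change, positive = activation: 0% = negative control wells on the plate.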 The following applies: mouse ES Peg3-LacZ reporter, beta-gal luminescence, 40 h; series mostly up to 10.9 µM; activity change, positive = activation: at the top concentration. The text has this: qHTS Assay for Compounds that Induce Erasure of Genomic Imprints NIH Chemical Genomics Center [NCGC] NIH Molecular Libraries Screening Centers Network [MLSCN] Assay Submitter (PI): JEFFRIES, SEAN, NCGC, University of Cambridge NCGC Peg3 Imprinting Assay Overview Genomic imprinting is the epigenetic process whereby genes are expressed in a parent of origin fashion. […] Unlike some forms of epigenetic silencing that can be overcome by overexpression of transcription factors, genomic imprinting stably represses the expression of one allele despite potentially high levels of expression from the other allele. […] During mouse embryonic day 11.5 imprints are erased in PGCs so that sex specific imprints can be reestablished during gametogenesis. Embryonic germ (EG) cells can be derived from developing PGCs at embryonic day 11.5 and these cells often lack genomic imprints. […] Embryonic stem (ES) cells are a cell type similar to EG cells in phenotype and transcriptional profile, yet ES cells maintain genomic imprints. This similarity between ES and EG cells prompted us to use ES cells to look for factors which could induce imprint erasure. To investigate the stability of genomic imprinting, ES cells were derived from mice with an insertion of a LacZ-Neomycin reporter construct in the Peg3 locus. Peg3 is an imprinted locus where gene expression is restricted to the paternal allele. […] Using LacZ expression we are able to monitor the state of the Peg3 imprint. In order to dissect the mechanisms involved in imprint erasure using a forward chemical genetics approach we developed a cell based phenotype assay using an endogenous silence imprinted locus. This assay utilizes maternally inherited Peg3LacZ-Neo ES cells by monitoring the LacZ expression from the normally silent Peg3 allele. To facilitate screening, high-density feeder-free ES cell culture has been optimized so that ES cells can be grown in 1536 for over four days without feeding or washes. The assay uses a luminescence based read out for LacZ activity and is a homogenous assay optimal for HTS.
NCGC Peg3 Imprinting Assay Protocol Summary ES cell lines were derived from blastocysts taken from Peg3LacZ-Neo x129 matings. Lines were sexed and genotyped for the Peg3LacZ-Neo allele. Female cells carrying the reporter allele were used in this study. Cells were derived on a layer of mouse embryonic fibroblasts and passaged multiple times before switching to feeder free culture. Cells were maintained feeder free on gelatin coated dishes in DMEM/F12 media supplemented with 15% FBS, 2mM L-glutamine, 100 units/ml penicillin, 100ug/ml streptomycin, 0.1mM MEM nonessential amino acids, 1mM sodium pyruvate, 0.1% sodium bicarbonate, 0.1mM 2-Mercaptoethanol, and 400 units/ml leukemia inhibitory factor (LIF) at 37C with 5% CO2. The assay was performed in 1536-well format. A single luminescence read was taken at the end of the assay and the data was normalized by plate to internal negative controls. Maximum efficacy and AC50 values were calculated from dose-response data using the standard Hill equation. 1536 well plates were filled with 0.5ul of 0.1% gelatin per well, spun down and incubated for at least 30 min at 37C. The ES cells were then trypsini Peg3 1536-well assay protocol: (1)Plate 0.5ul/well 0.1% gelatin in white tissue culture treated 1536-well plates, spin and incubate at 37C for at least 30 min. (2)Add 5ul/well (300 cells) of ES cell suspension from freshly trypsinized cells and incubate at 37C, 5% CO2 for 40 hours. (3)Add 5ul/well of freshly prepared BetaGlo solution and incubate at room temperature for 5 minutes. (4)Read luminescence on the ViewLux plate reader. Keywords Genomic Imprinting, Germ Cells, Embryonic Stem Cell, DNA Methylation, Peg3, qHTS, NIH roadmap, NCGC
On to `CC(=O)c1c(C)n(S(=O)(=O)c2ccc(Cl)cc2)c2ccc(NS(=O)(=O)c3ccc(Cl)cc3)cc12`, for which the “activity change, positive = activation” value was -15.8%.
`CCCn1c(NCc2ccccc2F)nc2ccccc21`: the “activity change, positive = activation” value was -8.61%.
As for `COc1cccc(-c2nc(S(=O)(=O)c3ccc(C)cc3)c(NCc3ccccc3)o2)c1`, the “activity change, positive = activation” value was 4.59%.
Regarding `O=C(CSc1nc(=O)n(Cc2cccnc2)c2c1CCC2)Nc1ccc(F)cc1F`, the “activity change, positive = activation” value was 19.5%.
As to `COc1ccc(OC)c(NC(=O)/C=C/c2ccc(C)o2)c1`, the “activity change, positive = activation” value is 7.39%.
In the case of `CCc1cnc2c(c1SCC(=O)N1CCC(C)CC1)c(=O)n(C)c(=O)n2C`, the “activity change, positive = activation” value was 9.05%.
As to `Cc1cc(C)c(-c2n[nH]c3c2C(c2ccccc2F)N(CCO)C3=O)c(O)c1` (stereo not drawn), the “activity change, positive = activation” value is -12.1%.
Same read-out and setting: then `Cc1oc2ncn(CC(C)C)c(=O)c2c1C(=O)N1CCN(c2ccccc2F)CC1`, with 19.9%; and `CCC(Sc1nc2n[nH]c(C)c2c(=N)n1-c1ccccc1Cl)C(=O)N(CC)CC` (stereo not drawn), with -7.79%; and `COc1ccccc1NC(=O)c1oc2ccccc2c1NC(=O)COc1ccccc1OC`, with -14.1%.
Same read-out and setting: next, `CCCOc1ccc(NC(=O)CC2C(=O)N(c3ccccc3)C(=O)N2Cc2ccco2)cc1` (stereo not drawn): 14.7%.
On to `Cc1ccc(S(=O)(=O)N(CC(=O)Nc2ccc(Cl)cc2Cl)c2ccccc2C)cc1`, for which the “activity change, positive = activation” value was -14.6%.
On the same count and under the same terms, then `Cc1ccc(NC(=O)Nc2sc3nc4n(c(=O)c3c2C)CCC(C)CC4)c(Cl)c1` (stereo not drawn), with -5.4%; and `CC(C)Oc1ccc(CNC(=O)C2CCN(c3nc4ccccc4n(C)c3=O)CC2)cc1`, with -2.14%.
With `COc1ccc(S(=O)(=O)NCc2cccn2Cc2cccc(C)c2)cc1`, the “activity change, positive = activation” value was -13.3%.
As for `Fc1ccc(CSc2nc(NCc3ccccc3)c3ccccc3n2)cc1`, the “activity change, positive = activation” value was -6.21%.
Same read-out and setting: next, `Cc1nn(-c2ccc(N3CCCCC3)nn2)c(C)c1CCC(=O)NCc1ccc(F)cc1`: -10.3%.
Regarding `Cc1nnc(C)n1-c1ccc(C(=O)Nc2cccc(Br)c2)cc1`, the “activity change, positive = activation” value is -11.1%.
As to `CN(Cc1ccccc1)S(=O)(=O)c1ccc(F)c(C(=O)Nc2cccc(Cl)c2Cl)c1`, the “activity change, positive = activation” value is -33.7%.
Consider `CCOC(=O)c1ccc(NC(=O)CC2C(=O)N(c3ccccc3)C(=O)N2Cc2cccs2)cc1` (stereo not drawn), for which the “activity change, positive = activation” value is 7.18%.
Consider `Cc1ccc(C(=O)Nc2ccc(C(=O)O)cc2)cc1S(=O)(=O)Nc1ccccc1`, for which the “activity change, positive = activation” value is -5.39%.
Consider `CCC(=O)Nc1cccc(-c2nc3cc(C)ccc3o2)c1`, for which the “activity change, positive = activation” value was -34%.
Consider `CCCNc1ncnc2c1c(-c1ccccc1)cn2-c1ccc(OCC)cc1`, for which the “activity change, positive = activation” value was -20.1%.
On the same count and under the same terms, then `Cc1ccc(-c2cn3c(n2)sc2cc(C(=O)NCc4cccs4)ccc23)c(C)c1`, with 5.34%.
Still for that read-out and setting: then `COc1ccc(CN2C(=O)C(NC(=O)c3cccc(C)c3)(C(F)(F)F)N=C2c2ccccc2)cc1` (stereo not drawn), with 9.97%.
Take `OC[C@H]1O[C@@H](n2cnc3c(NC4CCCC4)ncnc32)[C@H](O)[C@H]1O`: the “activity change, positive = activation” value is -11.3% [at 60.7 µM].
With `CC(=O)Nc1cccc(NC(=O)CSc2nccn2Cc2ccc3c(c2)OCO3)c1`, the “activity change, positive = activation” value is -8.32%.
For `O=C(CSc1nc(Nc2ccc(F)c(F)c2)c2ccccc2n1)c1ccc(Cl)cc1`, the “activity change, positive = activation” value was -13%.
Regarding `CCOc1ccc(CNC(=O)c2ccc(CS(=O)c3ccccc3)o2)cc1` (stereo not drawn), the “activity change, positive = activation” value was -14.1%.
Same read-out and setting: then `Cc1ccn2c(Nc3ccc4c(c3)OCCO4)c(-c3ccc(C)s3)nc2c1`, with -21.3%; and `Cc1cc(NS(=O)(=O)c2ccc(NC(=O)c3ccccc3C)cc2)nc(C)n1`, with 20.1%.
Consider `Cc1ccc(C(=O)NCCSc2c(C)[nH]c3ccccc23)cc1C`, for which the “activity change, positive = activation” value is -7.06%.
`Cc1ccc(CN(C(=O)c2ccccc2[N+](=O)[O-])c2ccccn2)cc1`: the “activity change, positive = activation” value is -12.4%.
For the compound `O=c1cnc2cnc(Nc3ccccc3)nc2n1Cc1ccc(F)cc1`, the “activity change, positive = activation” value is -5.91% [at 60.7 µM].
As for `Cc1nc2cnc(Nc3ccccc3)nc2n(Cc2ccc(F)cc2)c1=O`, the Potency is 3.16 µM (active).
Take `COc1ccc(NC(=O)CSc2nnc(-c3nnn(-c4ccc(F)cc4)c3C)o2)cc1`: the “activity change, positive = activation” value is -10.1%.
Consider `CCOc1ccc(CCNC(=O)Cn2nc(CC)n3c(cc4sc(CC)cc43)c2=O)cc1OCC`, for which the “activity change, positive = activation” value is 4.59%.
With `COc1cccc(CNCCSc2nnnn2C)c1OCc1ccccc1Cl`, the “activity change, positive = activation” value is -19.5%.
With `Cc1cc(NS(=O)(=O)c2ccc3oc(=O)c4ncn(C)c4c3c2)ccc1Br`, the “activity change, positive = activation” value was 8.33%.
`Cc1cccc(NC(=O)c2cc(S(=O)(=O)N3CCC4(CC3)OCCO4)ccc2F)c1`: the “activity change, positive = activation” value was -21%.
For the compound `Cc1ccc(CCNC(=O)c2nnc(Cc3cccc(F)c3)o2)cc1`, the “activity change, positive = activation” value is -10%.
As to `Cc1ccc(C)c(NC(=O)CSC2=Nc3ccccc3N=C(c3ccc(F)cc3)C2)c1`, the “activity change, positive = activation” value is -7.52%.
`COc1ccc(CNC(=O)c2cc3c(=O)[nH]c4ccccc4c3s2)cc1`: the “activity change, positive = activation” value was 14.7%.
With `CCc1ccc(S(=O)(=O)Nc2cc3c(C(=O)OCc4ccccc4)c(C)oc3c3ccccc23)cc1`, the “activity change, positive = activation” value was -22.6%.
On to `COc1ccccc1NC(=O)c1cc(C2CC2)nc2c1c(C)nn2-c1ccc(C)cc1`, for which the “activity change, positive = activation” value is -7.45%.
The same measure, in the same setting: then `Cc1nn(-c2ccc(F)cc2)c(-n2cccc2)c1C(=O)N1CCN(c2ccccc2)CC1`, with -3.32%.
With `CN1c2ccc(Cl)cc2-c2nc(SCC(=O)Nc3cc(F)ccc3F)ncc2S1(=O)=O`, the “activity change, positive = activation” value is -6.64%.
For `COc1ccc(CNC(=O)CSCc2nc(-c3ccccc3F)oc2C)cc1`, the “activity change, positive = activation” value was -11%.
